For part of these data: Measured potencies and affinities stand elsewhere.

Our source for the Percent Effect values is ChEMBL document CHEMBL3988442, “University of Dundee, Small-Polar-MMV Screening Library” (2021).

Holding throughout (design): scale not given: direction of the effect not stated beside the values
Assay [1] addresses Protein translocase subunit SecA (Escherichia coli (strain K12)) (UniProt P10408). In words: Assay to Identify E. coli SecA ATPase Inhibitors. It is filed as functional. To be noted: 30 µM.
The target of assay [2] is T1, Ubiquitin-activating enzyme e1, putative (Leishmania donovani (strain BPK282A1)) (UniProt E9BSI1).
T1 sequence (whole entry): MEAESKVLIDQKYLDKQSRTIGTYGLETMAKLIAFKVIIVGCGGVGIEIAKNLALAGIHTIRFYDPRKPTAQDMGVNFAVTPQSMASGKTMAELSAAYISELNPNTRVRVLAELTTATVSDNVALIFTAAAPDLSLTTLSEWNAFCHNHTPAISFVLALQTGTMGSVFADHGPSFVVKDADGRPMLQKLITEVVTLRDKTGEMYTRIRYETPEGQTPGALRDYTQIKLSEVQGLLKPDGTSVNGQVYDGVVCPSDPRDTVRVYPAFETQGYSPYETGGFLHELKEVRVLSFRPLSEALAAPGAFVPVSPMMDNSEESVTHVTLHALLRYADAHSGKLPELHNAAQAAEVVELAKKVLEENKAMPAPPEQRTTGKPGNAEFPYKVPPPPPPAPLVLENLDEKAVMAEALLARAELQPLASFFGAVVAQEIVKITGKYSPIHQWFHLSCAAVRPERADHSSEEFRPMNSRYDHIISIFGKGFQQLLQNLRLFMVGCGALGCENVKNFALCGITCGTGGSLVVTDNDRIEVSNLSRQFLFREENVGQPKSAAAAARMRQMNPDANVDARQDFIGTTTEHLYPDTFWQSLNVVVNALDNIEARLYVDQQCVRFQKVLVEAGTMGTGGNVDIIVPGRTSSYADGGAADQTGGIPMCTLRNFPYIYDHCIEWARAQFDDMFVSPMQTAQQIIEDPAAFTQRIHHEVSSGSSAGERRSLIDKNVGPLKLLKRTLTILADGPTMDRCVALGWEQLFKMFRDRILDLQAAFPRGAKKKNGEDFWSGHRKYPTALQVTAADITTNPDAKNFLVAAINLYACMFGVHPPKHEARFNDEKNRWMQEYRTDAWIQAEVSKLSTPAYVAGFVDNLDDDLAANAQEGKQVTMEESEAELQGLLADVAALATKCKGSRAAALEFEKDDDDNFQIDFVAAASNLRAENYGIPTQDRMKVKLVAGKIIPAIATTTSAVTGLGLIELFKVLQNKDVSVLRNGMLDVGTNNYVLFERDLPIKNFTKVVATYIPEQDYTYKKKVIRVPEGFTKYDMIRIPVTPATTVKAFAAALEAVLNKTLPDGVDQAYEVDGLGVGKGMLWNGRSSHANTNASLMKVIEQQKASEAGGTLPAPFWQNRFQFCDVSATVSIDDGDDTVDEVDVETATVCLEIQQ
As to the kind of experiment: Leishmania donovani Ubiquitin Activating Enzyme (LdE1). The assay is classed as functional. The following applies: 30 µM.

Assay [3] concerns the target AMP-activated protein kinase, AMPK (Homo sapiens) (UniProt P54646+O43741+P54619+Q9UGJ0+Q9Y478+Q13131+Q9UGI9). As to the kind of experiment: AMP-dependent Kinase enzyme assay. An in vitro enzyme assay that detects ADP turnover that is directly proportional to AMPK activity. This uses naive AMPK that is activated during the assay with MK-8722. It is filed as functional. The following applies: 30 µM.

Assay [4] has as its target Sialic acid-binding Ig-like lectin 9 (Homo sapiens) (UniProt Q9Y336). In words: Hs-Siglec9 ALPHAscreen SOP 20170721. The following applies: 10 µM. In general terms: Bead proximity is the source of the signal in Alpha formats.
Another assay has as its system Trypanosoma cruzi. In words: Trypanosoma cruzi phosphomannomutase and mannose-1-phosphate guanylyltransferase assay. It is filed as functional. To be noted: 10 µM.
The target in assay [5] is T2, Arginase-2, mitochondrial (Homo sapiens) (UniProt P78540).
T2 sequence (whole entry): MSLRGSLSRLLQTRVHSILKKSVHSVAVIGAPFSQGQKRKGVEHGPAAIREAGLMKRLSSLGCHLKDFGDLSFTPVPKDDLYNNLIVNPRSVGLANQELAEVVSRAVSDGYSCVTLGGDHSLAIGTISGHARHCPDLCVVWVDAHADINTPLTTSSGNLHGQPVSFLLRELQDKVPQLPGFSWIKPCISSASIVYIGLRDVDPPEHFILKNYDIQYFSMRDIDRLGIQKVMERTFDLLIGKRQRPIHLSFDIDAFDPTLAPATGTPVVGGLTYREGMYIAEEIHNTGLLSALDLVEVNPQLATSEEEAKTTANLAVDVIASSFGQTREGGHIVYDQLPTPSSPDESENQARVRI
In words: in vitro enzyme assay to detect the production of urea directly proportional to the activity of Arginase II. Note: in the data most compounds retested in dose-response had high values. It is filed as functional. The following applies: 33.3 µM.

Assay [6] has as its target T3, Proteasome subunit beta (Trypanosoma cruzi) (UniProt O96673).
T3 sequence (whole entry): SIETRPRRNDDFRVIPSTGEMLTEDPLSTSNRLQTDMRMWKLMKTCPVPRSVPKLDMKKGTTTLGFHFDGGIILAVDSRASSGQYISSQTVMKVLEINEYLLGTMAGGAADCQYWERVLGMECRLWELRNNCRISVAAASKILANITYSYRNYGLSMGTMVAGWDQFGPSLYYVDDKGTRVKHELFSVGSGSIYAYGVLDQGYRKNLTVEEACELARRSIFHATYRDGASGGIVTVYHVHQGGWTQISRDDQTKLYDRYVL
As to the kind of experiment: Trypanosoma cruzi proteasome chymotrypsin-like activity (TcProtChymo) assay. Note: in the data most compounds retested in dose-response had high values. It is filed as functional. The following applies: 9.37 µM.

The species entered for the next assay is Homo sapiens. As to the kind of experiment: To identify inhibition of the IFN signalling (Jak-Stat) pathway via expression of an eGFP reporter gene under the control of an IFN-stimulated response element (ISRE) containing MxA promoter. It is filed as functional. To be noted: 30 µM. A general note: A reporter such as luciferase makes a cellular process visible.

The target in assay [7] is T4, Tyrosyl-tRNA synthetase, putative (Trypanosoma cruzi (strain CL Brener)) (UniProt Q4DSP6).
T4 sequence (whole entry): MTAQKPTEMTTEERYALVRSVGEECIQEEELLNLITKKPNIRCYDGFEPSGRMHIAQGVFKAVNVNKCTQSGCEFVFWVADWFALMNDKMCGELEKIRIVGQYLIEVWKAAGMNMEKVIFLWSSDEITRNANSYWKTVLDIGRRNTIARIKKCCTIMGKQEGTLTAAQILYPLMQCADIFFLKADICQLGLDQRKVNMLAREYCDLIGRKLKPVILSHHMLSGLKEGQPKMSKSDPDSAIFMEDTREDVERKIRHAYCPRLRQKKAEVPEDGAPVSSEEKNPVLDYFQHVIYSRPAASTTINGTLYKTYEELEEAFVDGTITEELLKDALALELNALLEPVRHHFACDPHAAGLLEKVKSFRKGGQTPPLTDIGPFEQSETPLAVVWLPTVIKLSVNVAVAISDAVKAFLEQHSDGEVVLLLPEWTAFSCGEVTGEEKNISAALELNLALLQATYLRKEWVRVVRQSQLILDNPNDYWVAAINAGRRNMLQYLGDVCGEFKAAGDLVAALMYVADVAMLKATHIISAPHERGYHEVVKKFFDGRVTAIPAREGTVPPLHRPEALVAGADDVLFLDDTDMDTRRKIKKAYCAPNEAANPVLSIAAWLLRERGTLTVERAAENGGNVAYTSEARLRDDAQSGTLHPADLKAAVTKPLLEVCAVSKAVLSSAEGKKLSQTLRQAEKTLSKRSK
As to the kind of experiment: Trypanosoma cruzi tyrosyl tRNA synthetase (TcYRS) _High Tyrosine SOP. Note: in the data most compounds retested in dose-response had high values. The assay is classed as functional. The following applies: 30 µM.

The target in assay [8] is T4, Tyrosyl-tRNA synthetase, putative (Trypanosoma cruzi (strain CL Brener)). In words: Trypanosoma cruzi tyrosyl tRNA synthetase (TcYRS) SOP. It is filed as functional. The following applies: 30 µM.
The target in assay [9] is Chromo domain-containing protein 1 (Saccharomyces cerevisiae (strain ATCC 204508 / S288c) (Baker's yeast)) (UniProt P32657). In words: ScCHD-1 Enzyme Inhibition Assay. Note: in the data most compounds retested in dose-response had high values. The assay is classed as functional. To be noted: 30 µM.
Chain of Chromo domain-containing protein 1 (Saccharomyces cerevisiae (strain ATCC 204508 / S288c) (Baker's yeast)) (P32657 whole entry, the tested form may be a part): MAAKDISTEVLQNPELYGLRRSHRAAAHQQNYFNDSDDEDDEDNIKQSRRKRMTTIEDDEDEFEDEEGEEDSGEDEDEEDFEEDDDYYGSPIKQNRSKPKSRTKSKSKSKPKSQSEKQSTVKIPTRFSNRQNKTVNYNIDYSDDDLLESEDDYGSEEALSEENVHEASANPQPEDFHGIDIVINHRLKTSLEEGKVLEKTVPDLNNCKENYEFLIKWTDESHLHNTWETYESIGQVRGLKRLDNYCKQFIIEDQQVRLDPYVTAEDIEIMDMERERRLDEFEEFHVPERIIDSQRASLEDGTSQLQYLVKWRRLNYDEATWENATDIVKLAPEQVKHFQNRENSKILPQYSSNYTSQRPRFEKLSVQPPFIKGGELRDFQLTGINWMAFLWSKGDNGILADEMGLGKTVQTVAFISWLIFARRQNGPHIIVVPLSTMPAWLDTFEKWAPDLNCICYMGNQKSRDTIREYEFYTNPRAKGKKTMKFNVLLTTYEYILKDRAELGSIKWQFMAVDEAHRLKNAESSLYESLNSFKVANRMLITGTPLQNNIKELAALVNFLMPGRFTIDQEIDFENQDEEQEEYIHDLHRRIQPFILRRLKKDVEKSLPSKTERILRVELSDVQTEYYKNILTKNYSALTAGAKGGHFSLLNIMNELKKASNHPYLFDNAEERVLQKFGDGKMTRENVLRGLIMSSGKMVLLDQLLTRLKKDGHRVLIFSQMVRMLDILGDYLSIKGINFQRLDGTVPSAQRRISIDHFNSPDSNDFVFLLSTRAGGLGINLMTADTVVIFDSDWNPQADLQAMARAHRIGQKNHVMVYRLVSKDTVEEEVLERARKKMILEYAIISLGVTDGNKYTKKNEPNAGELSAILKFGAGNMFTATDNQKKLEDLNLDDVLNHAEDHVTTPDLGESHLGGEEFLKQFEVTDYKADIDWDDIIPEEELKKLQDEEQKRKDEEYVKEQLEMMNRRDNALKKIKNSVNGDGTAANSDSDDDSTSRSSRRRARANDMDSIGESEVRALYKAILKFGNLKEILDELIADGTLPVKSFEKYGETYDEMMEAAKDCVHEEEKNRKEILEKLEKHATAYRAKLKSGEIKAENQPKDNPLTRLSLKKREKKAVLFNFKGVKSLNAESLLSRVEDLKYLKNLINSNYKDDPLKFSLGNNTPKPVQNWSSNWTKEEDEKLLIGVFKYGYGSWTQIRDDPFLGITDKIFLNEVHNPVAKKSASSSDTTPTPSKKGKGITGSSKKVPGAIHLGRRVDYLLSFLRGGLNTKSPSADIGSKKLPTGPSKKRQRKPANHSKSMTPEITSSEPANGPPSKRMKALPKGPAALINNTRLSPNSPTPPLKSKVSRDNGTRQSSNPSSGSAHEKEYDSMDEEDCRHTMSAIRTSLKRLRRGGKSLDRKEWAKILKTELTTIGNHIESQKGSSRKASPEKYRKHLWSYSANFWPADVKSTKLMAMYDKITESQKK

Chain of Sialic acid-binding Ig-like lectin 9 (Homo sapiens) (Q9Y336 whole entry): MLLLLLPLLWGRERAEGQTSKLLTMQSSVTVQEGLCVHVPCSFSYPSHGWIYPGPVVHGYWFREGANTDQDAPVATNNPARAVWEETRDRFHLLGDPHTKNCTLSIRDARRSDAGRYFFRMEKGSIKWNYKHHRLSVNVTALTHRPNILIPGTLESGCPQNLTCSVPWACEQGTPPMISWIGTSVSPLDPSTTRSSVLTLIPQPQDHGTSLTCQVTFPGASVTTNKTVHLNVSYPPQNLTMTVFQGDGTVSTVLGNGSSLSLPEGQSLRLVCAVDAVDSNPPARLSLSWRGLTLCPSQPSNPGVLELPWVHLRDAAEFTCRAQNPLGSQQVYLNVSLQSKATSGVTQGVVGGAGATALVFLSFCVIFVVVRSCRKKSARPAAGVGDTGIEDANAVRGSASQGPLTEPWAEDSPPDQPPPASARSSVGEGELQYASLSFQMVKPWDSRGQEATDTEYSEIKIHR
Chain of Protein translocase subunit SecA (Escherichia coli (strain K12)) (P10408 whole entry): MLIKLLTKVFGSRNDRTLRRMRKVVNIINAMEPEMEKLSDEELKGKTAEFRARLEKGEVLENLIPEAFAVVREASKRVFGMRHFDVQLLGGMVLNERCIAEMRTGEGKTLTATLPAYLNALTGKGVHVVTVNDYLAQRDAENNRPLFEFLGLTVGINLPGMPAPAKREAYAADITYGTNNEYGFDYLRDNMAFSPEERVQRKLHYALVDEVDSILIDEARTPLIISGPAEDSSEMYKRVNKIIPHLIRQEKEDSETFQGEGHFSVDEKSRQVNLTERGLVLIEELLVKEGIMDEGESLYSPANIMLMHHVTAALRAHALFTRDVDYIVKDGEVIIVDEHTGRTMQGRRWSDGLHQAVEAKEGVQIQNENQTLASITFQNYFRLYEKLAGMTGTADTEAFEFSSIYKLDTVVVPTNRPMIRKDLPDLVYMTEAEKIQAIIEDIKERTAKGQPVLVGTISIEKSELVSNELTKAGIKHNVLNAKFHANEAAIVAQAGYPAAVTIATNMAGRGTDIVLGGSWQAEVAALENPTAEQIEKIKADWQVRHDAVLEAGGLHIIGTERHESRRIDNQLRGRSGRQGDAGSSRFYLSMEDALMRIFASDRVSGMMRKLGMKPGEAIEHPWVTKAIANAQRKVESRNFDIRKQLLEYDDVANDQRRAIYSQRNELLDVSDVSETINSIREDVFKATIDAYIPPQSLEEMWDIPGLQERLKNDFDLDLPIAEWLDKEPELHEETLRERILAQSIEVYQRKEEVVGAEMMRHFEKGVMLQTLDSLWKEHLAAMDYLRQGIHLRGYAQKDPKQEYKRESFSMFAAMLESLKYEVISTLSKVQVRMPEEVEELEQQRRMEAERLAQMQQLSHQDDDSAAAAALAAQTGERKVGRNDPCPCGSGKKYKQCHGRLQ

For the molecule `CNC(=O)CS(=O)(=O)Cc1coc(-c2ccc(OC)cc2)n1`, the Percent Effect in [1] is -3.22%; in assay [2] it was 2.7%; in assay [3], -2.86%; in assay [4], -2.16%; in the assay on Trypanosoma cruzi, -1.35%; in assay [5] it was -1.91%. The Percent Effect is 12.8% in assay [6]; 7.16% in the assay listed under Homo sapiens; 2.65% in assay [7]; -4.88% in assay [8]; -2.91% in [9].

On to `CC(NC(=O)NCCCN1CCCCCC1)c1nncn1C` (centres undefined), for which the Percent Effect in assay [1] was -2.66%; in [2], 10.8%; in [3], -6.67%; in assay [4], 18.7%; in the assay on Trypanosoma cruzi, 6.78%; in assay [5], -6.47%. Moreover, the Percent Effect was -5.03% in assay [6]; 18% in the assay listed under Homo sapiens; 5.94% in [7]; 18.3% in assay [8]; -3.61% in assay [9].

For the molecule `CNCC(=O)N1CCC(c2ccnc(Nc3ccc(C)cn3)n2)C1` (centres undefined), the Percent Effect was -7.25% in assay [1]; 17.6% in assay [2]; 1.51% in assay [3]; 1.04% in assay [4]; 2.37% in the assay on Trypanosoma cruzi; -4.87% in assay [5]. The Percent Effect in assay [6] was 17.9%; in the assay listed under Homo sapiens, -13.7%; in assay [7] it was 8.6%; in [8], 19.5%; in assay [9], -16.1%.

As for `COc1ccc(CN(C)C(=O)NCc2c(C)cc(C)[nH]c2=O)cc1`, the Percent Effect in [1] is -4.97%; in assay [2] it was 15.8%; in assay [3], -2.27%; in assay [4], -2.15%; in the assay with Trypanosoma cruzi, -0.84%; in assay [5] it was 1.08%. The Percent Effect in assay [6] was 2.12%; in the assay listed under Homo sapiens it was 9.7%; in assay [7], 3.45%; in assay [8], 18.5%; in [9], -0.177%.

On to `CC(=O)NC1CCCN(C(=O)NCc2ccc(-c3ccn[nH]3)cc2)C1` (centres undefined), for which the Percent Effect in assay [1] is -4.57%; in assay [2], 21.1%; in assay [3], 2.99%; in assay [4], -2.61%; in the assay on Trypanosoma cruzi it was 3.83%; in assay [5], 0%. Also, the Percent Effect in [6] is 12.4%; in the assay filed under Homo sapiens it was -12.3%; in [7], 8.37%; in assay [8], 23.5%; in assay [9], -8.05%.

As for `CCOC(=O)N1CCN(c2nc(NCCCO)c3ccccc3n2)CC1`, the Percent Effect in [1] is -3.88%; in assay [2], -1.33%; in assay [3], 5.25%; in assay [4] it was 7.39%; with Trypanosoma cruzi, 5.5%; in assay [5] it was -0.88%. The Percent Effect in [6] is 0.739%; in the assay filed under Homo sapiens, 15.2%; in [7] it was 2.12%; in [8], 5.13%; in assay [9] it was -3.87%.

Take `COc1ccc(CN2CCc3nc(C4CCCCN4C)ncc3C2)cc1` (centres undefined): the Percent Effect in assay [1] is -0.233%; in assay [2], -8%; in assay [3] it was -0.187%; in [4] it was -0.354%; in the assay on Trypanosoma cruzi it was 3.54%; in [5] it was -2.1%. For the same molecule, the Percent Effect was 28.3% in assay [6]; 11.8% in the assay filed under Homo sapiens; 21.3% in assay [7]; 26.9% in assay [8]; -1.3% in [9].

For `CCS(=O)(=O)CCn1ccc(NC(=O)CCc2cccc(C)c2)n1`, the Percent Effect in assay [1] was -1.95%; in assay [2], 5.41%; in [3] it was 2.06%; in [4], -5.21%; in the assay on Trypanosoma cruzi, -3.91%; in [5] it was -2.08%. The Percent Effect was determined as 11.8% in [6]; 5.07% in the assay listed under Homo sapiens; 9.9% in assay [7]; 13.4% in assay [8]; 4.48% in [9].

`Cn1c(CNc2c(F)cccc2-n2cccn2)cc(=O)n(C)c1=O`: the Percent Effect in assay [1] was -1.07%; in [2] it was 6.94%; in assay [3], -4.86%; in assay [4], 3.69%; with Trypanosoma cruzi it was 1.46%; in assay [5], 20.8%. In addition, the Percent Effect is 6.14% in assay [6]; 5.47% in the assay filed under Homo sapiens; 5.26% in assay [7]; 10.3% in assay [8]; -0.228% in assay [9].
